# Laboratory results taken from the supplement of paper PMC3334620.
# Over roughly 33,000 sequences, “E-score (-0.5 to 0.5)” has its median near -0.043; the highest 2% begin near 0.37. The list comes from a sample in which the highest values are over-represented; it also holds similar and randomly drawn sequences.
# Biological target: T1, Upc2 (UniProt Q12151)
# T1 sequence: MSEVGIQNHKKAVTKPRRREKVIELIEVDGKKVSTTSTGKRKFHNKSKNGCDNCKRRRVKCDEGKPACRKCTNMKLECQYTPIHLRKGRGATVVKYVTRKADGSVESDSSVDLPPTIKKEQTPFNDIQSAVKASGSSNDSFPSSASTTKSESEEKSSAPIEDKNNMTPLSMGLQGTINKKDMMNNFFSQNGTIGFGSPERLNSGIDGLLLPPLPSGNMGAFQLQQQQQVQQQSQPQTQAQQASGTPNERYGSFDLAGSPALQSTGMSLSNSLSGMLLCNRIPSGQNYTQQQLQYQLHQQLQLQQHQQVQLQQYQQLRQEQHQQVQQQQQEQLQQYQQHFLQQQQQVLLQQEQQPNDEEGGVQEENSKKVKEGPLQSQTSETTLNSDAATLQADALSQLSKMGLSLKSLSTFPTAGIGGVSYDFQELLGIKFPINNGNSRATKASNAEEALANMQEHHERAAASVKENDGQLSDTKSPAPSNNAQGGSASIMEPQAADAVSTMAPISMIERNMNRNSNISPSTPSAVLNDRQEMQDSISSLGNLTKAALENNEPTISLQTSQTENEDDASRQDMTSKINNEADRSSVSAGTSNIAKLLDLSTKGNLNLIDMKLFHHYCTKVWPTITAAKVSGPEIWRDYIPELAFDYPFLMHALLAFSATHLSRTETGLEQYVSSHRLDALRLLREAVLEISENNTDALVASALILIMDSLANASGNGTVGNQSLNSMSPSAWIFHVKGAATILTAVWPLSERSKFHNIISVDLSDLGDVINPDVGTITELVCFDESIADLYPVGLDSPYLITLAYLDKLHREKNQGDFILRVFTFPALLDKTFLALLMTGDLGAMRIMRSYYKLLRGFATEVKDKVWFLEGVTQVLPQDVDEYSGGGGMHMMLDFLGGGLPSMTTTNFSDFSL
# Assay: PBM E-score (8-mer binding enrichment) (E-score (-0.5 to 0.5)); higher = stronger / more preferred TF binding
# Conditions: protein concentration: 200 nM; construct: GST-full length
# Procedure, shortened: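 PURExpress in vitro transcription/translation supplied GST-tagged yeast transcription factors, either full-length or DNA-binding domain. Applied at about 100-200 nM to universal all-10-mer Agilent arrays double-stranded by primer extension, the bound protein was detected with fluorescent anti-GST. E-scores, modified Wilcoxon-Mann-Whitney statistics, were given by the Universal PBM Analysis Suite to ungapped eight-base words pooled with their reverse complements after masliner normalisation.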
row,Sequence,PBM E-score
1,ATTTCGCC,0.131
2,CTAAGCTA,0.015
3,AGTCCAAT,-0.149
4,ATGAGTGG,-0.126
5,AACAGGTC,0.056
6,CTGCGACC,-0.164
7,AGCATTAT,-0.183
8,AATGGTGT,-0.0602
9,GCTGAGAC,-0.203
10,ATTAACGC,0.143
11,AAATACGT,0.109
12,ACCCTCGT,0.419
13,CCATCGAA,-0.132
14,GAGAACGA,0.36
15,CGGTACGC,0.324
16,CGTCGTGA,0.127
17,AGGTTAGC,-0.3
18,ATTGGTTA,-0.0342
19,ACATACGG,0.354
20,CCGAGGTC,0.0232
21,GCCTATAC,0.276
22,AGCCGTAT,0.378
23,AAATCGTC,0.14
24,ACACCATC,-0.205
25,CGAACGAA,0.398

row,Sequence,PBM E-score
1,AGTGTCAG,-0.0575
2,CGAAGCAC,-0.0203
3,ATTGGATG,0.03
4,AAACGGTC,0.344
5,GTATAAAA,0.348
6,CGTTCGGA,0.265
7,ACCGAGTA,0.25
8,CGTTTAGC,0.48
9,AACCGAAT,0.277
10,GCTGGACC,-0.0565
11,AGATGGCC,-0.176
12,CTGTACGA,0.488
13,AACGACAT,0.432
14,TCATGAAA,0.0303
15,AAAAAACA,-0.00292
16,GTTGTGAA,0.00742
17,GCTTCACA,-0.124
18,CTACGGAG,-0.138
19,AGTGAAAC,-0.0497
20,AGAAACGC,-0.037
21,AAGAATCT,-0.148
22,ACGAGTGC,0.377
23,GGGAACCA,-0.165
24,AACCTCGC,0.0636
25,GATACAAA,0.106

row,Sequence,PBM E-score
1,CCCCTCTC,-0.185
2,TAACTGAA,-0.0941
3,AAGCTTGG,0.127
4,CACGACCA,-0.0648
5,GTACGGGA,0.389
6,AGTCGTTG,0.0644
7,GGTAACGA,0.346
8,CGGTCGTC,0.0119
9,AACGAGCT,0.438
10,AATAACGT,0.133
11,AAACGGGA,0.369
12,GAGTCGTA,0.43
13,CTTGCACC,0.0237
14,GACTGATC,-0.118
15,GCGACGCA,0.108
16,ACGAGTTC,0.342
17,AGAGTGGG,0.0465
18,CTCTGTCC,-0.116
19,AGGGGCCA,-0.215
20,AATATACT,-0.0413
21,GCTGTGAC,0.111
22,AGCGACCT,0.132
23,AGGGAACC,-0.104
24,AACGAAGG,0.401
25,TACGAAGA,0.448

row,Sequence,PBM E-score
1,CTAACCGA,0.37
2,CCCGTAGA,-0.00639
3,GTGTCGGA,0.0733
4,CCTGAACA,-0.0282
5,AAGGACAT,0.0482
6,AAACCGTC,-0.0199
7,ACGAAACA,0.339
8,GCGTATCA,0.182
9,ACCTCGTA,0.462
10,AGAGCCCG,-0.0194
11,CTCGTACA,0.489
12,CACGTTCA,0.092
13,GCAGTTAA,0.0277
14,CGTTTGTC,0.34
15,CATGCTAA,-0.2
16,CCATACGC,0.322
17,CCACCAGA,-0.0981
18,ACAATAAT,0.0963
19,ACACGAAT,0.258
20,ATCAGAGA,-0.167
21,ACTCTAGC,-0.12
22,AAACGGGC,0.395
23,ACGTATCG,0.22
24,ACCCGTCA,-0.119
25,GGCTGATA,-0.0951

row,Sequence,PBM E-score
1,ACGTATGA,0.243
2,CGTCGTAG,0.37
3,AGTATACG,0.455
4,AGATTGCT,-0.117
5,CCTGCTTC,-0.109
6,ATACGGTA,0.406
7,ATTTGCTG,0.0559
8,ATCCGAAC,0.146
9,CCACTTCG,0.0558
10,GTAAACCA,0.0531
11,CTGTAAAG,-0.0138
12,ACAGATTA,-0.111
13,ACGAGGCG,0.4
14,GGTATAAC,0.135
15,ATCACAGA,-0.155
16,ACCGGTTA,0.118
17,CTCGTTCA,0.476
18,CCGTCGGA,0.0146
19,ATATCTAC,0.0208
20,AGGTACGG,0.354
21,CACCACCC,-0.124
22,ACACGGGC,-0.0605
23,ATGTCCTA,0.0227
24,GTCGAGTA,0.0357
25,ACGACGGG,0.415

row,Sequence,PBM E-score
1,CCTCGATA,-0.0083
2,CGTTCAGC,0.396
3,ATGCAACG,0.113
4,CATTGCGA,-0.0248
5,CATCACTA,-0.183
6,GAACTGGC,-0.158
7,ACCGTATG,0.381
8,CGTACAAG,0.442
9,TAAAATCA,0.0046
10,ACGTATCA,0.254
11,GTTAAAAA,0.11
12,CCACGAGA,-0.277
13,TAACGTCA,0.0914
14,AATCGTCC,-0.0549
15,ACGTGCTA,0.207
16,GCGTAGAA,0.0848
17,GTAGTAGA,-0.0548
18,ATTACGAC,0.348
19,TGCGAGCA,0.21
20,GACGAACC,0.0416
21,CCTGTACA,-0.0382
22,ACCGAGAT,0.126
23,GCCAATAC,0.0787
24,ACGATCGT,0.438
25,GCCGTAGA,0.189

row,Sequence,PBM E-score
1,GTGTACCA,0.0546
2,TGTACCAA,0.03
3,ATAGTATC,0.0546
4,GGCCAACC,-0.0824
5,ACGACAGT,0.37
6,ACTTTACT,-0.151
7,AACTTTCC,-0.281
8,GCGAACAA,0.139
9,AAACGATT,0.449
10,AAAACGAG,0.316
11,ACTTTTCA,-0.0685
12,AAACGAGT,0.477
13,GAACGAGA,0.457
14,GGTTTGCA,0.0633
15,ATTTTACG,0.394
16,ACGGTACC,0.0672
17,CGTACGTA,0.364
18,AGTATACT,0.242
19,AAGATCGG,-0.0541
20,AACAAGGC,-0.167
21,ACAAACGG,0.328
22,AAGATTGT,0.00873
23,CAGATTCC,-0.195
